According to PubChem BioAssay (NCI):
The panel holds about 79,000 compounds, 15% with a hit somewhere; the sample as a whole holds those more often. Active and inactive are the calls of the source. Rule as the data show it: active = growth inhibition above about 70%; inactive = the rest.

How the values were obtained:
[1] = NCI Yeast Anticancer Drug Screen. Data for the rad50 strain (AID 155);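 also: 0% = growth of vehicle-only cultures of the same strain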; conditions: S. cerevisiae rad50 strain growth inhibition, active compounds read high
Method in brief: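 Genetically altered yeast (DNA repair pathway); compound treatment; growth inhibition vs vehicle ctrl.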

[2] = NCI Yeast Anticancer Drug Screen. Data for the mec2-1 strain (AID 157); conditions: S. cerevisiae mec2-1 strain, active compounds read high
Method in brief: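 Cells of the genetically defined mec2-1 yeast strain are incubated with test compound. Inhibition of growth is calculated against vehicle-treated controls.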

[3] = NCI Yeast Anticancer Drug Screen. Data for the sgs1 mgt1 strain (AID 161);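 also: 0% = growth of cultures given vehicle only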; conditions: S. cerevisiae sgs1 mgt1 strain, active compounds read high
Method in brief: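 Test agents were incubated with a DNA-repair-mutant yeast strain. Growth was then read and compared against vehicle-treated controls.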

[4] = NCI Yeast Anticancer Drug Screen. Data for the cln2 rad14 strain (AID 165);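 also: 0% = growth equal to vehicle treated cultures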; conditions: S. cerevisiae cln2 rad14 strain, active compounds read high
Method in brief: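 The screen exposed genetically defined yeast (cln2 rad14) to test compounds and scored growth inhibition relative to vehicle-treated controls.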

[5] = NCI Yeast Anticancer Drug Screen. Data for the bub3 strain (AID 167); conditions: S. cerevisiae bub3 mutant strain, active compounds read high
Method in brief: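 Yeast carrying a defined mutation is treated with each compound, and growth is compared with that of vehicle-exposed cells to give inhibition.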

[6] = NCI Yeast Anticancer Drug Screen. Data for the mlh1 rad18 strain (AID 175); conditions: S. cerevisiae mlh1 rad18 strain growth inhibition, active compounds read high
Method in brief: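 Compound-treated yeast growth, normalised to vehicle controls. Strain bears defined DNA repair mutations.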

[7] = at 5.0 µM (retest, dose inferred, filed as 0.5)
[8] = at 50.0 µM (retest, dose inferred, filed as 5.0)

Measured: growth inhibition

COC(=O)c1ccc(Cl)c(NN)c1
active: [1]; at 50.0 µM 90.4% | [2]; at 50.0 µM 92.8% | [3]; [7] 86% | [3]; [8] 98% | [4]; [8] 99% | [5]; [7] 93% | [5]; [8] 99% | [6]; at 50.0 µM 88.7%
inactive: [1]; [7] 49% | [1]; [8] 66% | [2]; [7] 29% | [2]; [8] 59% | [4]; [7] 61% | [6]; [7] 38% | [6]; [8] 42%

N#Cc1c2ccccc2nc2ccccc12
inactive: [1]; [7] 37% | [1]; [8] 45% | [2]; [7] 21% | [2]; [8] 19% | [2]; at 50.0 µM 16.9% | [3]; [7] -1% | [3]; [8] 37% | [3]; at 50.0 µM 30.1% | [4]; [7] 2% | [4]; [8] 3% | [4]; at 50.0 µM 19.6% | [6]; [7] 1% | [6]; [8] 17%
active: [1]; at 50.0 µM 85.9% | [6]; at 50.0 µM 74.2%

C=C(C)C1CC2(C)C(C)CC(O)CC2C(OC(=O)C=C(C)C)C1O (stereo not given)
active: [1]; [8] 73% | [1]; at 50.0 µM 78.3% | [3]; [8] 78% | [3]; at 50.0 µM 79.8% | [5]; [8] 78% | [5]; at 50.0 µM 80.1% | [6]; [8] 82%
inactive: [1]; [7] 26% | [2]; [7] 12% | [2]; [8] 58% | [2]; at 50.0 µM 69.1% | [3]; [7] 21% | [5]; [7] 15% | [6]; [7] 32% | [6]; at 50.0 µM 69%

CC1=NN(c2ccccc2)C(=O)C1(Br)Br
active: [1]; at 50.0 µM 92.7% | [2]; [8] 71% | [2]; at 50.0 µM 94% | [3]; [8] 99% | [4]; [8] 99% | [5]; [8] 98% | [6]; at 50.0 µM 93.3%
inactive: [1]; [7] 37% | [1]; [8] 64% | [2]; [7] 44% | [3]; [7] 23% | [4]; [7] 43% | [5]; [7] 49% | [6]; [7] 32% | [6]; [8] 58%

COc1cccc2c1C(=O)c1c(O)c3c(c(O)c1C2=O)C[C@@](O)(C(=O)CO)C[C@@H]3OC1CC(OC(C)=O)C(OC(C)=O)C(C)O1 (stereo not given in full)
inactive: [2]; [7] 36% | [3]; [7] 37% | [4]; [7] 41% | [6]; [7] 48%
active: [1]; [7] 71% | [1]; [8] 98% | [1]; at 50.0 µM 86.8% | [2]; [8] 99% | [2]; at 50.0 µM 87.5% | [3]; [8] 99% | [3]; at 50.0 µM 90% | [4]; [8] 99% | [4]; at 50.0 µM 88.7% | [6]; [8] 97% | [6]; at 50.0 µM 91.6%

CC(C)c1ccc(C(=O)OC2CCCC2)cc1
active: [1]; [8] 98% | [1]; at 50.0 µM 96.5% | [2]; [8] 100% | [2]; at 50.0 µM 99.2% | [3]; [8] 99% | [4]; [8] 99% | [4]; at 50.0 µM 94.3% | [6]; [8] 99% | [6]; at 50.0 µM 93.3%
inactive: [1]; [7] 8% | [2]; [7] 9% | [3]; [7] 9% | [3]; at 50.0 µM 54.6% | [4]; [7] 6% | [6]; [7] 4%

Cc1ccccc1NC(=O)Cc1csc2[n+]1C(=O)/C(=C/c1ccc([N+](=O)[O-])cc1)S2
inactive: [1]; [7] 22% | [1]; [8] 28% | [1]; at 50.0 µM 15.7% | [2]; [7] 29% | [2]; [8] 33% | [2]; at 50.0 µM -6.7% | [3]; [7] -14% | [3]; [8] -4% | [3]; at 50.0 µM 39.6% | [5]; [7] 8% | [5]; [8] 4% | [5]; at 50.0 µM 8.95% | [6]; [7] 25% | [6]; [8] 37% | [6]; at 50.0 µM 20.5%

[Cl-].[Rh+3].c1ccc(-c2ccnc3c2ccc2c(-c4ccccc4)ccnc23)cc1.c1ccc(-c2ccnc3c2ccc2c(-c4ccccc4)ccnc23)cc1.c1ccc(-c2ccnc3c2ccc2c(-c4ccccc4)ccnc23)cc1
active: [1]; at 50.0 µM 97.1% | [2]; at 50.0 µM 88.9% | [3]; [8] 87% | [3]; at 50.0 µM 94.5% | [4]; at 50.0 µM 85.7% | [6]; [8] 88% | [6]; at 50.0 µM 95.9%
inactive: [1]; [7] -27% | [1]; [8] 65% | [2]; [7] -15% | [2]; [8] 26% | [3]; [7] -10% | [4]; [7] -4% | [4]; [8] 43% | [6]; [7] -12%

NCCCN(CCCN)CCCNCc1c2ccccc2c(CNCCCN(CCCN)CCCN)c2ccccc12
inactive: [2]; [7] 62% | [3]; [7] 67%
active: [1]; [7] 88% | [1]; [8] 99% | [1]; at 50.0 µM 90.6% | [2]; [8] 99% | [2]; at 50.0 µM 93% | [3]; [8] 98% | [3]; at 50.0 µM 93.3% | [5]; [7] 89% | [5]; [8] 99% | [5]; at 50.0 µM 92.6% | [6]; [7] 96% | [6]; [8] 99% | [6]; at 50.0 µM 91.1%

C=[CH][Sn]([CH]=C)([O]c1cccc2cccnc12)[O]c1cccc2cccnc12
active: [1]; at 50.0 µM 87.3% | [2]; at 50.0 µM 92.7% | [3]; [7] 91% | [3]; [8] 98% | [3]; at 50.0 µM 82.8% | [5]; [7] 87% | [5]; [8] 98% | [5]; at 50.0 µM 89.8% | [6]; at 50.0 µM 87.7%
inactive: [1]; [7] 27% | [1]; [8] 36% | [2]; [7] 25% | [2]; [8] 34% | [6]; [7] 30% | [6]; [8] 60%

CCC1C[N+]2=C(c3cc(OC)c(OC)cc3CC2)c2c1cc1n2CCc2cc(OC)c(OC)cc2-1 (stereo not given)
active: [1]; [7] 99% | [1]; [8] 99% | [1]; at 50.0 µM 93% | [2]; [7] 100% | [2]; [8] 99% | [2]; at 50.0 µM 94.8% | [3]; [7] 99% | [3]; [8] 99% | [3]; at 50.0 µM 94.5% | [4]; [7] 96% | [4]; [8] 99% | [4]; at 50.0 µM 92.8% | [6]; [7] 97% | [6]; [8] 99% | [6]; at 50.0 µM 93.6%
